Data reported in PubChem BioAssay (NCI).
Values joined by “and” are separate entries in the source; they are usually repeats but may differ in a detail not shown here. Identical values can stand only once. This is part of a sample that, as a whole, favours compounds with a hit. Of some 83,000 tested, about 20% had one in any assay.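 Cells were grown in 96-well plates and exposed to the test compound at a single concentration for 48 hours; results are reported as percent growth, with values below 10 considered active.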 A number with no mark means an inactive call. Active and inactive are the calls of the source.

Test system: HL-60(TB) leukemia
Experiment: NCI-60 one-dose screen, 48 h (100 = growth as untreated, 0 = no growth, -100 = all killed)
Details: 10 µM unless noted

Compound | growth
COc1cccc(C2CC(c3cc(OC)c(OC)c(OC)c3)=NN2)c1 (stereo not given) | 55.1%
COc1cc(-c2nnc(-c3nc(-c4cc(OC)c(OC)c(OC)c4)n4ccccc34)o2)ccc1N | 64.8%
O=C1c2ccccc2C(=O)c2c1oc1c2c(=O)[nH]c2ccc(Cl)cc21 | 94.5%
NC(Cc1c[nH]c2ccccc12)C(=O)O (stereo not given) | 108% and 109%
O=C(Nc1ccc(Cl)c(Cl)c1)Nc1ccc(Cl)c([N+](=O)[O-])c1 | -39.9% (active)
C=CCc1cc(OC)c(O)c(OC)c1 | 109%
COc1ccc(/C=C/c2nc(-c3n[nH]c(=O)n3-c3ccccc3)c3ccccc3n2)cc1 | 97.1%
COc1ccc(-c2nnc(SCC(=O)Nc3ccc(C(=O)/C=C/c4ccccc4)cc3)n2-c2ccccc2)cc1OC | 65.3%
CCOC(=O)c1c(C)c2c(n1C)CSc1cc(C(=O)c3ccccc3)c(=O)[nH]c1-2 | 74.7% [100 µM]
C#CC[C@@H]1C[C@]2(C)[C@H]3CC=C4[C@H]5CC(C)(C)CC[C@]5(C(=O)NCCCCN)CC[C@@]4(C)[C@]3(C)CC[C@H]2C(C)(C)[C@H]1OC(C)=O | -46.5% (active)
COc1ccc(/C(C)=N/NC(=O)c2ccc(S(C)(=O)=O)cc2)cc1OC | 50.9%
O=C(c1ccccc1)C(O)C(Br)(CBr)c1ccccc1 (stereo not given) | 65.4%
C=C1C(=O)O[C@H]2[C@H]1CC/C(COC(=O)NCc1c[nH]c3ccc(OC)cc13)=C\CC[C@@]1(C)O[C@@H]21 | -35.8% (active)
NC(CSC(c1ccccc1)(c1ccccc1)c1ccccc1)C(=O)NCC(=O)O (stereo not given) | 55%
Cc1cc(C(=O)CSc2nc3ccccc3c(=O)[nH]2)c(C)n1C | 102%
CC1(C)CC(=O)NC1=O | 111%
COc1ccc(/C=C/C(=O)/C=C(/C=C/c2ccc(OC)c(OC)c2)OB(F)F)cc1OC | 19.7%
O=C(Nc1ccc(Oc2cccc(F)c2)c(Cl)c1)c1cccnc1 | 12.1%
O=C(Nc1ncc(Cc2ccc(Cl)c(C(F)(F)F)c2)s1)c1ccc2nnsc2c1 | 42.5%
Nc1nc2c(c3cnccc13)C(c1cccc(Br)c1)Cc1cnccc1-2 (stereo not given) | 3.01% (active)

Compound | growth
CC1CCC(C(=O)O)N1 (stereo not given) | 79.7%
C=C1c2nc3ccccc3n2C=C(c2ccc(OC)cc2)N1Cc1ccccc1 | 80%
O=C(C(=O)N1CCOCC1)c1cn(CCCn2cc(C(=O)C(=O)N3CCOCC3)c3ccccc32)c2ccccc12 | 91.9%
CCCCCCCCCCCC(=O)OCCNC(=O)C[n+]1ccccc1 | 100%
Cc1cc(OI)c(C(C)C)cc1-c1cc(C(C)C)c(OI)cc1C | 106%
COc1cc(NC(=O)C#Cc2ccccc2)c(OC)cc1Cl | 42.7%
COc1cccc(C2=NN(C(C)=O)C(c3cc(OC)c(OC)c(OC)c3)C2)c1 (stereo not given) | -17.8% (active)
CC(C)OCc1cc(CN2CCN(c3cccc(Cl)c3)CC2)c(O)c2ncccc12 | -46% (active)
O=S(=O)(Nc1ccc(NS(=O)(=O)c2ccccc2)c(Cl)c1)c1ccccc1 | 78.4%
CCCCCCCCn1ccc2cc(NC(=O)Cn3cc(CN4CCCC4)nn3)ccc21 | 13.8%
O=C(Nc1ccc(Cl)c(Cl)c1)Nc1ccccc1O | 61.6%
CCCCC1CCCCN1C(=O)OCC (stereo not given) | 128%
CCOc1c(C#N)c2c(N)ncnc2n1C1OC(CO)C(O)C1O (stereo not given) | 2.98% (active)
COc1c(B(O)O)cccc1-c1nc2ccc3[nH]ncc3c2c2c1CCC2 | 61.6%
O=C(N/N=C1\c2ccccc2-c2cccc(C(=O)O)c21)c1ccc(O)cc1 | 103%
O=C(c1ccccc1)C(CN1CCCCC1)c1ccccc1 (stereo not given) | -43.7% (active)
O=C(CSc1nnc(-c2ccc(NC(=O)c3cccnc3)cc2)o1)N[C@@H](Cc1ccc(O)cc1)C(=O)O | 99.4%
CCOC(=O)c1cc2c(=O)oc3ccccc3c2oc1=O | 106%
CNc1ccc2nc3ccc(=[N+](C)C)cc-3sc2c1 | -22.9% (active) and 5.72% (active)
C=CC(=O)NCc1ccc(Nc2nccc(-c3ccc(N4CCCC4)c(C#N)c3)n2)cc1 | -12.9% (active)
